The list is not random: actives were taken first. Their share in the collection is about 14%.
USP10 block = inhibitors of human USP10 deubiquitinase; inhibition, % at 20 µM; Ubiquitin carboxyl-terminal hydrolase 10 (Homo sapiens), Q14694; hit rate 1.1% among 47,000; purified USP10, Ub-rhodamine fluorescence, 60 min
USP8 inh = inhibitors of human USP8 deubiquitinase. hit rate 4.2% among 47,000. purified USP8, Ub-rhodamine cleavage fluorescence, 30 min. AID 1645853, 2021. inhibition, % at 20 µM. Ubiquitin carboxyl-terminal hydrolase 8 (Homo sapiens), P40818
USP28 inh = inhibitors of human USP28 deubiquitinase; Ubiquitin carboxyl-terminal hydrolase 28 (Homo sapiens), Q96RU2; purified USP28, Ub-rhodamine cleavage fluorescence, 30 min; inhibition, % at 25 µM; hit rate 3% among 47,000; AID 1645857, 2021
USP30 inh = inhibitors of human USP30 deubiquitinase. hit rate 5.3% among 47,000. inhibition, % at 25 µM. Ubiquitin carboxyl-terminal hydrolase 30 (Homo sapiens), Q70CQ3. purified USP30, Ub-rhodamine cleavage fluorescence
USP17 inh = inhibitors of human USP17 deubiquitinase. Ubiquitin carboxyl-terminal hydrolase 17-like protein 5 (Homo sapiens), A8MUK1. purified USP17, Ub-rhodamine cleavage fluorescence, 3 h. inhibition, % at 50 µM. hit rate 6.5% among 47,000. AID 1645855, 2021
The depositor's hits bear a star; i = inactive; x = no result shown. Rule as the data show it: active = inhibition above about 30%; inactive = the rest.

SMILES	USP10 block	USP8 inh	USP28 inh	USP30 inh	USP17 inh
COc1ccccc1-c1nnc(CS(=O)(=O)c2ccccc2)o1	2	-13	5	6	-2
O=C(NCc1ccc(F)cc1)N1CCC(Nc2cccnc2)C1 (centres undefined)	-6	35*	-105	-344	-30
O=C(NCC1CCCO1)[C@H](Cc1ccccc1)NC(=O)[C@@H]1Cc2c([nH]c3ccccc23)C2c3ccccc3C(=O)N21 (some centres undefined)	-9	0	-31	-190	x
COc1cccc(/C=C/C(=O)Nc2ccc(C)c(Cl)c2)c1	11	32*	65*	40*	26
Cc1nc(COc2ccccc2)sc1C(=O)NC1CCCC1	-2	15	10	15	39*
Cc1ccc2nc3c(cc2c1)CCN3S(=O)(=O)c1ccc(F)cc1	-2	-4	-8	-22	1
O=C(NCc1ccccc1Cl)C1CCCN(c2nc3ccsc3c(=O)s2)C1 (centres undefined)	20	0	0	-36	55*
Fc1ccc(-c2cnc(N3CCN(c4ccccn4)CC3)nc2)cc1	-6	17	8	31*	19
Cc1cc(C)cc(C(=O)OCC(=O)Nc2ccc3c(c2)OCCO3)c1	5	1	2	14	5
Cc1cc(NCC2CC2)n2nc(Nc3cc(Cl)ccc3C)nc2n1	-3	0	11	31*	71*
CCCCCC1OC(=O)c2c(C)cccc2Oc2ccc(O)c(C=O)c2/C=C/C1O (centres undefined)	31*	14	53*	73*	81*
COc1ccc(-c2cc(N3CCN(C(=O)c4ccccn4)CC3)n[nH]2)cc1	0	-7	-17	-23	-10
Cn1c(=O)c2ncn(CC(=O)Nc3ccccc3C(=O)O)c2n(C)c1=O	1	-3	x	x	-18
O=C(NC1CCS(=O)(=O)C1)c1ccc(N2CCC(Cc3ccccc3)CC2)nn1 (centres undefined)	5	0	5	23	53*
COc1ccc(S(=O)(=O)N2CCOCC2)cc1NC(=O)COc1ccc(C)cc1	-1	-9	8	0	-2
CC(=O)NCCNC(=O)N1CCn2nc(-c3ccc4ccccc4c3)cc2C1	1	-5	-9	-6	16
CC(C)c1nccn1-c1ccc(NC(=O)[C@@H]2C[C@@H]3C=C[C@H]2C3)cc1	0	11	14	18	3
COc1ccc2[nH]c3c(NCCc4ccccc4OC)ncnc3c2c1	-12	1	-11	-23	34*
C=C1CCC[C@]2(C)C[C@H]3OC(=O)C(CN4CCCCC4CC)[C@H]3CC12 (some centres undefined)	8	-4	-1	40*	-1
Cc1ccc(S(=O)(=O)N2CCN(C(=O)CN3c4ccccc4CC3C)CC2)c(C)c1 (centres undefined)	-12	37*	-15	-129	-7
COc1ncccc1CN1CCn2c(Cn3cccn3)cnc2C1C (centres undefined)	-2	-206	-236	i	-157
O=C(OCCCN1C(=O)c2cccc3c(N4CCCCC4)ccc(c23)C1=O)c1ccc(S(=O)(=O)N2CCOCC2)cc1	-6	-298	-231	i	-129
C=C1CCC[C@]2(C)C[C@H]3OC(=O)C(CN4CCCCC4C)[C@H]3CC12 (some centres undefined)	-1	-14	-9	43*	0
Cc1ccc(C)c(CN2C(=O)c3ccccc3S(=O)c3ccc(C(=O)NCCc4ccccc4)cc32)c1 (centres undefined)	8	19	27	38*	9
Cc1cc(NC(=O)Cn2cnc3c(oc4ccccc43)c2=O)no1	1	1	x	x	72*
SMILES	USP10 block	USP8 inh	USP28 inh	USP30 inh	USP17 inh
Fc1ccc(Cn2ccc(-c3cnc(-c4ccccc4)s3)n2)cc1	9	15	62*	11	13
CC1CCCCN1S(=O)(=O)c1cc(-c2nnc(C3CCCC3)o2)co1 (centres undefined)	0	8	5	-1	15
O=C(Nc1cnc2ccccc2c1)Nc1ccccc1Cl	4	4	x	x	55*
COc1ccc(-c2nnc(SCc3ccccc3C#N)o2)c(OC)c1	1	13	14	50*	25
O=C1C=C(O)c2c(O)cc(O)cc2C1=O	79*	82*	99*	100*	99*
CS(=O)(=O)c1cccc(-c2nnc(NC(=O)c3ccc(Cc4ccccc4)cc3)o2)c1	41*	35*	19	35*	5
O=C(Nc1ccccc1)c1ccc(-c2ccc(N3CCCC3)nn2)cc1	1	15	22	39*	22
